Data taken from PubChem BioAssay AID1159580 (chemical genetic matrix, 2015).
The campaign covered roughly 5,500 compounds. About 2,000 (36%) were called active. About 18% were inconclusive and are not listed. Rule as the data show it: active = normalized growth mostly below about 0.91 (no sharp cut-off); inconclusive = no clear call, values can overlap the other calls; inactive = mostly above about 0.92. The list shows a part of the results.

Assay: chemical genetic growth profiling, strain panel (AID 1159580);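 also: tested at 20 µM; growth read once vehicle control cultures reached saturation at 30 °C; 1 = growth at the plate median or of vehicle wells; lower values mean less growth of the strain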
Conditions: S. cerevisiae deletion strains, growth OD

Measured: normalized growth

CCOC(=O)c1c(C)c(Cl)c(O)c(Cl)c1O
active: locus YAL021C, strain ccr4, active compounds read low 0.682 | locus YAL026C, strain drs2, active compounds read low 0.469 | locus YAL030W, strain snc1, active compounds read low 0.692 | locus YBL061C, strain skt5, active compounds read low 0.637 | locus YBR009C, strain hhf1, active compounds read low 0.407 | locus YBR023C, strain chs3, active compounds read low 0.589 | locus YBR171W, strain sec66, active compounds read low 0.619 | locus YBR231C, strain swc5, active compounds read low 0.469 | locus YBR279W, strain paf1, active compounds read low 0.686 | locus YCL011C, strain gbp2, active compounds read low 0.499 | locus YCL016C, strain dcc1, active compounds read low 0.495 | locus YCL061C, strain MRC1, active compounds read low 0.408 | locus YCL069W, strain vba3, active compounds read low 0.407 | locus YCR088W, strain abp1, active compounds read low 0.517 | locus YDL005C, strain med2, active compounds read low 0.76 | locus YDL040C, strain nat1, active compounds read low 0.663 | locus YDR001C, strain nth1, active compounds read low 0.516 | locus YDR069C, strain doa4, active compounds read low 0.72 | locus YDR137W, strain rgp1, active compounds read low 0.266 | locus YDR159W, strain sac3, active compounds read low 0.459 | locus YDR195W, strain ref2 0.697 | locus YDR297W, strain sur2, active compounds read low 0.677 | locus YDR334W, strain swr1, active compounds read low 0.361 | locus YDR335W, strain msn5, active compounds read low 0.517 | locus YDR392W, strain spt3, active compounds read low 0.0936 | locus YEL003W, strain gim4, active compounds read low 0.397 | locus YEL037C, strain rad23, active compounds read low 0.666 | locus YEL061C, strain CIN8 (second series), active compounds read low 0.171 | locus YER015W, strain faa2, active compounds read low 0.652 | locus YER016W, strain bim1, active compounds read low 0.559 | locus YER111C, strain swi4, active compounds read low 0.189 | locus YER155C, strain BEM2 (second series), active compounds read low 0.15 | locus YFR010W, strain ubp6, active compounds read low 0.696 | locus YGL167C, strain pmr1, active compounds read low 0.67 | locus YGL173C, strain kem1, active compounds read low 0.512 | locus YGL227W, strain vid30, active compounds read low 0.188 | locus YGL240W, strain doc1, active compounds read low 0.375 | locus YGL253W, strain hxk2, active compounds read low 0.254 | locus YHR013C, strain ard1, active compounds read low 0.634 | locus YHR027C, strain rpn1, active compounds read low 0.719 | locus YHR142W, strain chs7, active compounds read low 0.245 | locus YJL092W, strain hpr5, active compounds read low 0.456 | locus YJL095W, strain BCK1 (second series), active compounds read low 0.292 | locus YJL115W, strain asf1, active compounds read low 0.667 | locus YJL129C, strain trk1, active compounds read low 0.261 | locus YJL154C, strain vps35, active compounds read low 0.702 | locus YJL164C, strain tpk1, active compounds read low 0.467 | locus YJL166W, strain qcr8, active compounds read low 0.448 | locus YJL187C, strain SWE1, active compounds read low 0.61 | locus YKL160W, strain elf1, active compounds read low 0.454 | locus YKR026C, strain gcn3, active compounds read low 0.697 | locus YKR091W, strain srl3, active compounds read low 0.677 | locus YLL001W, strain dnm1, active compounds read low 0.563 | locus YLL026W, active compounds read low 0.436 | locus YLL041C, strain sdh2, active compounds read low 0.635 | locus YLR027C, strain aat2, active compounds read low 0.517 | locus YLR221C, strain rsa3, active compounds read low 0.398 | locus YLR258W, strain gsy2, active compounds read low 0.561 | locus YLR262C, strain YPT6 (second series), active compounds read low 0.277 | locus YLR320W, strain mms22, active compounds read low 0.27 | locus YLR342W, strain FKS1, active compounds read low 0.369 | locus YLR357W, strain rsc2, active compounds read low 0.64 | locus YLR370C, strain arc18, active compounds read low 0.701 | locus YLR384C, strain iki3, active compounds read low 0.681 | locus YML120C, strain ndi1, active compounds read low 0.409 | locus YMR058W, strain fet3, active compounds read low 0.429 | locus YMR125W, strain sto1, active compounds read low 0.259 | locus YMR129W, active compounds read low 0.651 | locus YMR205C, strain PFK2, active compounds read low 0.283 | locus YMR231W, strain pep5, active compounds read low 0.361 | locus YNL071W, strain lat1, active compounds read low 0.127 | locus YNL209W, strain ssb2, active compounds read low 0.753 | locus YNL248C, strain rpa49, active compounds read low 0.645 | locus YNL322C, strain KRE1 (second series), active compounds read low 0.783 | locus YNR049C, strain mso1, active compounds read low 0.432 | locus YOR001W, strain rrp6, active compounds read low 0.4 | locus YOR070C, strain gyp1, active compounds read low 0.499 | locus YOR080W, strain dia2, active compounds read low 0.701 | locus YOR083W, strain WHI5, active compounds read low 0.608 | locus YOR106W, strain vam3, active compounds read low 0.459 | locus YOR265W, strain rbl2, active compounds read low 0.676 | locus YOR270C, strain vph1, active compounds read low 0.214 | locus YOR290C, strain snf2, active compounds read low 0.424 | locus YPL051W, strain arl3, active compounds read low 0.414 | locus YPL078C, strain atp4, active compounds read low 0.391 | locus YPL106C, strain sse1, active compounds read low 0.568 | locus YPL240C, strain hsp82, active compounds read low 0.492
